This is an account of results in PubChem BioAssay.

“And” between values parts separate entries of the source, which are not always exact repeats. Equal values may be shown once. For some of these results: Potency and affinity values are given separately. The source made the active and inactive calls.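 The calls were made as follows, unless noted: active = compounds whose cell count with miR-34 switched on is under 0.7 times the count with it off; inactive = the rest.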

As a reminder, the inhibition is the drop in the measured response relative to a control, in per cent. A word on the viability: it is a read-out of living cells in per cent, often relative to untreated cells.

A short description of experiment [1]: blockers of polyQ-driven CASP3 activation – cell-based (AID 1583). To be noted: polyglutamine-induced caspase-3 activation, cell assay; stronger effect = higher value;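 tested at 10 µM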.
Experiment [2] is described as follows: yeast 75Q aggregation reduction – 75Q-TubU reporter (AID 1593). The following applies: Yeast 75Q polyglutamine aggregation reporter.
A short description of experiment [3]: restoration of touch response, mutant HTT neurons – whole organism, C. elegans mechanosensory neurons, N-terminal huntingtin (AID 1599). The following applies: C. elegans polyQ-huntingtin mechanosensory neurons, stronger effect = higher value.
Experiment [4] is described as follows: blockers of cytochrome c efflux from mitochondria – biochemical, purified mitochondria (AID 1603).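 Also: mouse liver mitochondria challenged with calcium chloride; signal normalized to the plate average as 100%.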 To be noted: stronger effect = lower value.
Experiment [5] is described as follows: polyglutamine aggregate formation blockers (AID 1604). To be noted: polyglutamine-induced protein aggregation inhibition assay; stronger effect = higher value; tested at 2.5 µM.
Experiment [6] can be described thus: glutamate transport activators, MN-1 cells, MN-1 cell line (AID 1612).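 Also: tested at 1 µM final; 0% = mean of DMSO vehicle wells on each plate; positive means more glutamate uptake than control and negative means less.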 The following applies: MN-1 motor neuron cells, stronger effect = higher value.
The nature of experiment [7]: GFP-Q80 aggregate reduction, neuronal-like cells, cell-based, NGF-treated PC12, GFPQ80 (AID 1614).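 Also: lower means fewer inclusions and 0 means no inclusions at all.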 To be noted: PC12 NGF-treated GFP-polyQ80 inclusion reduction.
Experiment [8] is described as follows: 75Q-TubH aggregate inhibition, S. cerevisiae, yeast (AID 1616). To be noted: S. cerevisiae 75Q-TubH polyglutamine aggregation suppression; stronger effect = higher value.
Experiment [9] in a line: compounds altering circadian rhythm period length – cell-based, LOPAC library, luminescence reporter (AID 2774; call rule not given here;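 also: values are relative to mean of DMSO wells on each plate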). To be noted: circadian reporter cells, at 7 µM, actives lie on both sides.
Experiment [10] relates to Hepatitis C virus NS3 helicase. Nature of the experiment: blockers of NS3h binding to ssDNA – biochemical, fluorescence polarization, LOPAC1280 library, primary screen (AID 687035; in the data active = inhibition above about 37%). To be noted: Purified HCV NS3 helicase, Cy5-dT15 ssDNA binding fluorescence polarization; stronger effect = higher value; concentration not given here. For orientation: In fluorescence polarisation assays a small probe gives low polarisation when free and higher when bound to something large.

Experiment [11] can be described thus: compounds altering Cy5-DNA-NS3h complex signal – biochemical, LOPAC1280, artefact control for HCV NS3 helicase inhibitor project (AID 687037; call rule not given here). To be noted: Cy5-DNA-NS3h complex fluorescence interference counterscreen. For orientation: Counterscreens check selectivity or assay interference.
Experiment [12] in a line: EMT-state selective cytotoxicity in co-culture – imaging, PC-3E GFP, TEM4-18 mCherry, primary screen (AID 1345086;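 active = compounds killing one labelled cell type while sparing the other, by normalised counts and ratio limits, not self-fluorescent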;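 as to all read-outs here: cells exposed to compound for 72 h before imaging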;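 as to red/green cell ratio (normalised): normalised mesenchymal count divided by normalised epithelial count so high means epithelial killing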). To be noted: PC-3E GFP / TEM4-18 mCherry co-culture, imaging cell counts, at 1 µM; for red/green cell ratio (normalised): actives lie on both sides, counts scaled to control wells, 1 = unselective.
Experiment [13] is described as follows: viability loss with induced miR-34 in A549 – imaging, A549 dox-inducible miR-34, nuclei and caspase counts, primary screen (AID 1347080). To be noted: A549 miR-34 inducible, Hoechst nuclei count, 48 h.
A short description of experiment [14]: blockers of cellular phospholipid synthesis – cell-based, LOPAC library, screen 4, primary screen (AID 1347384; call rule not given here). To be noted: animal cells, phospholipid biosynthesis inhibition screen; at 10 µM.
Experiment [15] addresses Mitogen-activated protein kinase 7 (Homo sapiens) (UniProt Q13164). Nature of the experiment: Gal4-ERK5 driven luciferase induction – cell-based, HTS, primary screen (AID 1508626;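 active = luciferase signal above three times the same-plate solvent-only control wells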;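 also: luciferase driven by Gal4-ERK5 fusion binding five Gal4 sites before minimal TATA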). To be noted: HeLa Gal4-ERK5 transactivation, 18 h, at 5 µM, stronger effect = higher value.
Experiment [16] is described as follows: galactose survival enhancers in mitochondrial complex I cybrids – cell-based, galactose medium, ATP luminescence, primary screen (AID 1645843;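 active = z-score of at least 1.8 in each of two replicates, scored against plate mean and spread of sample wells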;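 also: positive z means more ATP and so rescue of galactose-driven cybrid death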). The following applies: complex I mutant cybrid cells, 72 h, stronger effect = higher value.
The nature of experiment [17]: P. berghei load reduction in hepatocytes – cell-based, HepG2, luciferase luminescence, HepG2 viability, primary screen (AID 624349; in the data active = parasite load remaining mostly below about 12%, no sharp cut-off; inactive = mostly above about 10%;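 also: 100% = mean of DMSO negative control wells on the same plate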). The following applies: P. berghei liver stage in HepG2, luciferase luminescence, concentration not given here; parasite load remaining: stronger effect = lower value; viability: measured here: HepG2 viability without parasites.
Experiment [18] can be described thus: MELAS cybrid and Rieske KO viability enhancers – cell-based, MELAS cybrids, Rieske KO mouse fibroblasts, CellTiter-Glo, primary screen (AID 1508586;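 active = mean z-score across replicates of 1.96 or higher in either the MELAS or the Rieske mutant cell line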;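 also: z relative to plate mean and SD of compound and empty wells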). To be noted: low glucose. Background: Cellular ATP, detected with luciferase, serves as a proxy for viable cell number.
In experiment [19] the target is NAD(+) hydrolase SARM1 (Homo sapiens) (UniProt Q6SZW1). Nature of the experiment: blocking NAD cleavage by SARM1 SAM-TIR – cell lysate, NAD-Glo luminescence (AID 1508614;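 active = compound whose remaining NAD level is above about 45 nM, limit read from the data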;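 also: higher remaining NAD means stronger inhibition of SARM1 NADase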). To be noted: SAM-TIR HEK293T lysate NADase, at 1 µM, stronger effect = higher value.
Chain of NAD(+) hydrolase SARM1 (Homo sapiens) (Q6SZW1 whole entry, looked up): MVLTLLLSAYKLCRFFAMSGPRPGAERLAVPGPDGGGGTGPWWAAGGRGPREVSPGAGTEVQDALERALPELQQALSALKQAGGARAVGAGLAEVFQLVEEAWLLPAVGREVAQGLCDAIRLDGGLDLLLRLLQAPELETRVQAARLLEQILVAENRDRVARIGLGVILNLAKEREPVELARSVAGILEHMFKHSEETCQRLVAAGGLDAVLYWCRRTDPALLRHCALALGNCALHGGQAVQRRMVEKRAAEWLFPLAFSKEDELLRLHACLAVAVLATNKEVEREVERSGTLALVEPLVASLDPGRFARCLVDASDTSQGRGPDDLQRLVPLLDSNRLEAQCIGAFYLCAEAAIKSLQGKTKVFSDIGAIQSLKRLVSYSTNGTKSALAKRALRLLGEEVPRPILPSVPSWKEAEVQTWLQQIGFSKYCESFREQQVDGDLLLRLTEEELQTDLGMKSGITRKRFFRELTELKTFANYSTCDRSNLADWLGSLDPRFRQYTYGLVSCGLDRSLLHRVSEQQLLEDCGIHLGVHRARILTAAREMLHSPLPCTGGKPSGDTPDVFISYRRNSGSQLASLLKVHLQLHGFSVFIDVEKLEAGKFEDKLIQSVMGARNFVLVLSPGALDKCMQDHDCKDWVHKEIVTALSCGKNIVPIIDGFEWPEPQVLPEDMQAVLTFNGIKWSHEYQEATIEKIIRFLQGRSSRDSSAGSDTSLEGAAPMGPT
The mark [20] stands for this setting: measured here: epithelial PC-3E GFP cell survival.
[21] abbreviates: measured here: mesenchymal TEM4-18 mCherry cell survival.
Where [22] appears, read: stronger effect = lower value, cell number ratio, induced over uninduced.
The mark [23] stands for this setting: measured here: relative caspase fold change +Dox/-Dox.
Setting [24] is: measured here: total cells with miR-34 induction, stronger effect = lower value.
Where [25] appears, read: measured here: total cells without miR-34 induction.
The mark [26] stands for this setting: MELAS cybrid survival, CellTiter-Glo 48 h, stronger effect = higher value.
The mark [27] stands for this setting: Rieske KO mouse fibroblast survival, CellTiter-Glo 72 h.

Chain of Mitogen-activated protein kinase 7 (Homo sapiens) (Q13164 whole entry, looked up, the tested form may be a part): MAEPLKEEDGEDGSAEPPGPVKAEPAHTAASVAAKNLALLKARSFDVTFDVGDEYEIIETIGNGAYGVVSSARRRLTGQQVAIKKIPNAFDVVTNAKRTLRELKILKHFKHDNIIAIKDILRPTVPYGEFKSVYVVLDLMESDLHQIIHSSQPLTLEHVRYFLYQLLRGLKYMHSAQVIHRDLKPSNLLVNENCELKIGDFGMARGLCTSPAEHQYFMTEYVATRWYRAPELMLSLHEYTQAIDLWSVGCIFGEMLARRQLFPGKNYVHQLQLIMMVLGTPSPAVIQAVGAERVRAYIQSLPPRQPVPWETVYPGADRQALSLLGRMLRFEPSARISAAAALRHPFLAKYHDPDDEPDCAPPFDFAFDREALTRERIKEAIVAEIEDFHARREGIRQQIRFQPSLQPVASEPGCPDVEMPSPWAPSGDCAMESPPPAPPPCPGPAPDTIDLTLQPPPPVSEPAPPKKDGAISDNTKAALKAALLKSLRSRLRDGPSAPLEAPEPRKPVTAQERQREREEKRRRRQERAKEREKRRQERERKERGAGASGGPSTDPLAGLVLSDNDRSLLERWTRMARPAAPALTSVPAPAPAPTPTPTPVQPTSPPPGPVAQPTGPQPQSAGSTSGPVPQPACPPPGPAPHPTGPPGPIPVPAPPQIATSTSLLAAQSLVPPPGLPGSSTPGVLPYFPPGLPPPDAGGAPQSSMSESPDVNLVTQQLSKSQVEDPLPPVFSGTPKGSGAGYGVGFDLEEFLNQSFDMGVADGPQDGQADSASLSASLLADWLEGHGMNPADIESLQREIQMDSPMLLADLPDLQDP

In the case of `CCCCC[C@H](CC(=O)NO)C(=O)N[C@H](C(=O)N1CCC[C@H]1CO)C(C)C`, the inhibition in experiment [1] was -22.9%; in experiment [10], 0% (inactive). Besides, in experiment [2], the score amounted to 1.1. For the same compound, the rescue above control in [3] is 7.47. Further, the cytochrome c release ratio in [4] is 0.78. Moreover, the inhibition of aggregation in [5] came to 14.3%. The same compound had a glutamate uptake change in experiment [6] of 9.77%. The same compound had an inclusion score in [7] of 2. This compound displayed an aggregation suppression score in [8] of 1.26. In experiment [9], the period change is -0.03 h (inactive). Besides, the fluorescence ratio (interference) in [11] was 1.1 (inactive). In addition, the red/green cell ratio (normalised) in experiment [12] is 0.91 (inactive). In addition, the normalised cell number in [12] (setting [20]) turned out to be 1.02; in [12] (setting [21]), 0.93. Also, the fold change in [13] (setting [22]) was 2.17 (inactive); in [13] (setting [23]) it was 1.05. Besides, the cell count in experiment [13] (setting [24]) is 6800; in experiment [13] (setting [25]), 3130. Besides, in experiment [14], the outcome was inactive. In [15], the luciferase signal was 192 AU (inactive). The z-score in experiment [16] is 2.42 (inactive).
Take `CC[C@H]1OC(=O)[C@H](C)[C@@H](O[C@H]2C[C@@](C)(OC)[C@@H](O)[C@H](C)O2)[C@H](C)[C@@H](O[C@@H]2O[C@H](C)C[C@H](N(C)C)[C@H]2O)[C@](C)(O)C[C@@H](C)[C@@H]2N[C@@H](COCCOC)O[C@H]([C@H]2C)[C@]1(C)O`: the parasite load remaining in [17] is 193% (inactive) and 158% (inactive) and 59.8% (inactive). In experiment [17], the viability is 113% and 86.5% and 194%. Further, in experiment [12], the red/green cell ratio (normalised) is 0.74 (inactive). For the same compound, the normalised cell number in experiment [12] (setting [20]) came out at 1.25; in experiment [12] (setting [21]) it was 0.93. Besides, the fold change in [13] (setting [22]) is 0.867 (inactive) and 0.854 (inactive); in [13] (setting [23]), 0.963 and 2.6. For the same compound, the cell count in experiment [13] (setting [24]) is 8760 and 11500; in [13] (setting [25]), 10100 and 13500. In addition, the z-score in experiment [18] (setting [26]) is -1.14 (inactive); in [18] (setting [27]), -0.393. Further, the remaining NAD in [19] is 10 nM (inactive). Moreover, the luciferase signal in [15] is 44 AU (inactive).
For `CC1(C)O[C@@H]2CC3C4CCC5=CC(=O)C=C[C@]5(C)C4[C@@H](O)C[C@]3(C)[C@]2(C(=O)CO)O1` (stereo partly specified), in [12], the red/green cell ratio (normalised) is 0.93 (inactive). The figures for the normalised cell number in [12] (setting [20]) and in [12] (setting [21]) were 1.22 and 1.14, respectively. Besides, the fold change is 0.861 (inactive) in experiment [13] (setting [22]) and 1.01 in experiment [13] (setting [23]). Further, the cell count in experiment [13] (setting [24]) turned out to be 5940; in experiment [13] (setting [25]), 6900.
For `CC(C)CC(N)=O`, the red/green cell ratio (normalised) in experiment [12] was 0.8 (inactive). For the same compound, the figures for the normalised cell number in experiment [12] (setting [20]) and in experiment [12] (setting [21]) were 1.07 and 0.86, respectively. The fold change is 0.906 (inactive) and 0.908 (inactive) in experiment [13] (setting [22]); 0.955 and 0.851 in experiment [13] (setting [23]). In addition, the cell count is 8450 and 8440 in [13] (setting [24]); 9330 and 9300 in experiment [13] (setting [25]). For the same compound, the values for the z-score in [18] (setting [26]) and in experiment [18] (setting [27]) were -0.0903 (inactive) and -0.199, respectively. Besides, the remaining NAD in experiment [19] is 10 nM (inactive).
`O=C(O)[C@H]1/C(=C/CO)O[C@@H]2CC(=O)N21`: the parasite load remaining in experiment [17] was 50.6% (inactive). In [17], the viability is 103%. The red/green cell ratio (normalised) in [12] was 1.31 (inactive). The normalised cell number worked out at 0.86 in experiment [12] (setting [20]) and 1.13 in [12] (setting [21]). Further, the figures for the fold change in experiment [13] (setting [22]) and in [13] (setting [23]) were 0.901 (inactive) and 3.53, respectively. The cell count in experiment [13] (setting [24]) was 11900; in experiment [13] (setting [25]) it was 13200. Moreover, the results for the z-score in [18] (setting [26]) and in experiment [18] (setting [27]) were -0.304 (inactive) and -1.19, respectively. Moreover, the remaining NAD in experiment [19] was 10 nM (inactive). In [15], the luciferase signal is 76 AU (inactive).
As to `NCCCNCCCCNCCCN`, in [9], the period change was -0.16 h (inactive). The inhibition in [10] was -1% (inactive). The fluorescence ratio (interference) in experiment [11] was 1 (inactive). In addition, in experiment [12], the red/green cell ratio (normalised) is 1.05 (inactive). For the same compound, the normalised cell number in experiment [12] (setting [20]) turned out to be 0.96; in experiment [12] (setting [21]), 1. The fold change is 0.928 (inactive) in experiment [13] (setting [22]) and 0.993 in experiment [13] (setting [23]). For the same compound, the cell count was 10300 in experiment [13] (setting [24]) and 11100 in experiment [13] (setting [25]). Further, in experiment [14], the compound was classed as inactive. In addition, the z-score in experiment [16] is -0.2 (inactive).
